Bioassay records from PubChem.
The list is not random: actives were taken first. Their share in the collection is about 11%.
FBPA coupling cs: counter-screen for Giardia aldolase inhibitors: coupling enzyme system; coupling enzyme system counterscreen, AmpLite Red fluorescence; activity change, negative = inhibition, % at 58.2 µM, hits read low; 290,000 tested, 0.67% active; AID 2472; in the data active = activity change below about -30%
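Fluorescence at 525 nm excitation and 598 nm emission measured inhibition of the coupled detection system without aldolase. Compounds (at 57.5 uM final) were preincubated 10 min at room temperature with coupling enzyme reagent before a 20 min substrate/AmpLite Red step.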
Tau fibril ThT: tau fibrillization inhibition (ThT binding); P10636; Potency, µM (highest dose often 57.4 µM), for inactives: at the highest dose activity, negative = inhibition, most hits filed as inhibitors; 270,000 tested, 2.1% active; recombinant tau K18 P301L, heparin-induced fibrillization, ThT fluorescence; AID 1460; note: potency is the fitted concentration of half-maximal effect; nearly all actives have a fitted effect of over 55% in size
Target sequence (P10636 561-689 P618L limits assumed): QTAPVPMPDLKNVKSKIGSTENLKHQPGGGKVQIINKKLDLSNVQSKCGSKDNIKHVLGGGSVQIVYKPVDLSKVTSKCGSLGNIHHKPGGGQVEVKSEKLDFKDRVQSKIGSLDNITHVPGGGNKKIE
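Aggregation was driven by heparin (20 uM final) acting on recombinant tau […] bearing P301L in 100 mM sodium acetate pH 7; fibrils were detected with Thioflavin T.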
Tau fibril FP: inhibitors of human tau fibril formation; P10636; K18 P301L tau heparin fibrillization, Alexa594 FP, 6 h; Potency, µM (series often up to 57.7 µM), without a hit: top-dose activity, negative = inhibition, most hits filed as inhibitors; 280,000 tested, 0.39% active; note: potency is the fitted concentration of half-maximal effect; nearly all actives have a fitted effect of over 55% in size
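Compound effects on tau fibrillization are measured by Alexa 594 fluorescence polarization (ex 555, em 632 nm). K18 P301L tau is used at 15 uM with 0.24 uM labeled tracer, and 20 uM heparin induces aggregation over 6 hr at 37 C.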
Sfp PPTase inh: Sfp phosphopantetheinyl transferase inhibition; Biochemical Sfp PPTase activity, qHTS; Q9F4F7; Potency, µM, inactives show largest response in the series, negative = inhibition, actives largely listed as inhibitors; 310,000 tested, 3.5% active;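 note: the enzyme is Sfp with the accession as filed and its product quenches rhodamine fluorescence; potency is the fitted concentration of half-maximal effect; 0% = enzyme reaction without inhibitor and -100% = no enzyme wells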
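Sfp 15 nM + cpd, 15 min RT; start w/ rhodamine-CoA 5 uM, BHQ-2-YbbR 12.5 uM (final); 50 mM Hepes pH 7.6, 10 mM MgCl2, 0.01% NP-40, 0.01% BSA; read 525/598 nm at 0 and 30 min.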
G9a block: inhibitors of human histone lysine methyltransferase G9a. G9a H3K9 monomethylation, AlphaScreen, 2 h. Potency, µM (highest dose often 102 µM), for the others: at the top dose activity, negative = inhibition, most hits filed as inhibitors. 350,000 tested, 8.8% active; note: potency is the fitted concentration of half-maximal effect; nearly all actives have a fitted effect of over 75% in size
Target sequence (Q96KQ7 913-1193 limits assumed): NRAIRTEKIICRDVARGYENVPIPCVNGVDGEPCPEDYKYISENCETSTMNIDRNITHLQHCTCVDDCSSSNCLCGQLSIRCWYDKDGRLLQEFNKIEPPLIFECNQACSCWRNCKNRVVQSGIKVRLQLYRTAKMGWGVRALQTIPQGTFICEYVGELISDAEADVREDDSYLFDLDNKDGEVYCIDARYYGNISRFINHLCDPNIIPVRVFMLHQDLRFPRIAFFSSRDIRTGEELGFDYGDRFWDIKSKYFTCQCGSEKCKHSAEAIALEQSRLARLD
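Quantitative HTS format: methyltransferase activity on a biotin-tagged H3K9 peptide is measured by AlphaScreen, using a rabbit anti-monomethyl-H3K9 antibody with streptavidin donor and anti-IgG acceptor beads. Final levels are 20 nM enzyme, 500 nM peptide, 20 uM SAM; 2 h RT.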
Tau fluor cs: counter-screen for tau fibril formation inhibitors. tau K18 P301L Alexa594 fluorescence, heparin fibrillization. Potency, µM (series often up to 57.7 µM), without a hit: at the top dose activity change, negative = decrease. 280,000 tested, 0.93% active; note: potency is the fitted concentration of half-maximal effect; nearly all actives have a fitted effect of over 55% in size
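Human tau K18 P301L (15 uM unlabeled, 0.24 uM Alexa 594-labeled) in 100 mM sodium acetate pH 7 with 20 uM heparin, 6 hr at 37 C. ThT 30 uM added, 1 hr ambient; Alexa 594 FP and total fluorescence read at 555/632 nm.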
* = called active by the depositor; ? = inconclusive; . = no result given; ! = a repeat was not active; [ ] = dose if it differs, or a comment. Unless noted, calls come from the whole dose curve; as a rule, active = well fitted curve in the direction sought with a large enough effect; inconclusive = small, poorly fitted or top-dose-only effect, or another doubt; inactive = no such curve, though single readings can be large; an effect the other way counts as inactive or inconclusive. Unless noted, % is set by controls: 0 for no effect and ±100 for the full control effect.

SMILES | FBPA coupling cs | Tau fibril ThT | Tau fibril FP | Sfp PPTase inh | G9a block | Tau fluor cs
O=C(N/N=C/c1cc(Br)cc(Br)c1O)c1cccc(S(=O)(=O)N2CCOCC2)c1 | 4 | ? | -3% | 14% | 45%[59 µM] | ?
Cc1ccc(N(CC(=O)NCc2ccco2)C(=O)CCC(=O)Nc2nccs2)cc1C | 0 | . | . | -2% | -2%[59 µM] | .
O=C(NCc1ccccc1)c1ccc(NC(=O)c2ccco2)cc1 | . | . | . | 7% | 67% | .
COc1ccc(-c2cn[nH]c2-c2ccc(OCc3ccccc3)cc2O)cc1 | -4 | -14% | ? | 29% | -7% | 6.3µM*[quencher]
CCCCNc1cc(=O)n(C)c(=O)[nH]1 | -13 | -8% | -5% | -1% | 50µM* | -8%
Cc1ccc(NC(=S)NCC2CCN(C(C)c3ccccc3)C2)cc1 (centres undefined) | 0 | 2% | -7% | -24% | 50µM* | -11%
Cc1cc2c(n1-c1ccc(C(=O)O)cc1)CCCCC2 | 1 | . | . | -13% | 7.9µM* | .
Cn1cc(CNC(=O)CC2C(=O)NCCN2CC(C)(C)C)cn1 (centres undefined) | -7 | -14% | 2% | 14% | 50µM* | -2%
CC1CCC(NC(=O)c2ccc(/C=C3\Oc4ccccc4N(C)C3=O)cc2)CC1 (centres undefined) | 15 | 5% | -4% | -2% | -6% | 3%
Cc1ncc(CO)c(/C=N/NC(=O)c2ccc(Br)cc2)c1O | 1 | -9% | 6% | 25% | 43%[59 µM] | -3%
C=CSc1sc(Cl)c(N2CCOCC2)c1[N+](=O)[O-] | 3 | 14µM* | -6% | ? | -106%[59 µM] | ?
COc1cc(C(=O)/C=C/c2cccnc2)ccc1O | -1 | . | . | -8% | -44% | .
CCC(c1nnnn1C(C)(C)C)N(Cc1ccco1)Cc1cc2cccc(C)c2[nH]c1=O (centres undefined) | -9 | -20% | 0% | 56µM* | ? | -13%
Cc1ccc(-c2nc(S(=O)(=O)c3ccc(F)cc3)c(SCC(=O)NCC3CCCO3)o2)cc1 (centres undefined) | -1 | 1% | -10% | -7% | 14µM* | -3%
COc1ccc(/C=C/C(=O)c2cc(Br)ccc2O)cc1OC | 1 | ? | -10% | -13% | 25µM* | -8%
CC1(C(=O)O)COC(c2ccc([N+](=O)[O-])cc2)OC1 (centres undefined) | 1 | -9% | -14% | 11% | 8% | -9%
COc1ccc(CN2CCN(Cc3cccc(F)c3)CC2)cc1OC | 0 | . | . | ? | -11%[2.33 µM] | .
COc1ccc(N2CCN(C(=O)COC(=O)CCOc3ccc(C(C)(C)C)cc3)CC2)cc1 | . | . | . | . | -42% | .
O=C(NC1CC(=O)N(c2cccc(F)c2)C1)C(c1ccccc1)c1ccccc1 (centres undefined) | . | -4% | -4% | . | 1%[59 µM] | -14%
COc1ccc(CNCc2ccccc2C(F)(F)F)cc1 | 0 | . | . | -22% | 8.9µM* | .
N#C/C(=C\c1ccc(N2CCOCC2)o1)C(=O)NCCc1ccccc1 | 3 | 8.9µM* | 11% | 5% | 32µM* | -27%
CC(C)Cn1c(/C=C/c2ccco2)nc2ccccc21 | -2 | ? | -4% | 35µM* | 7.9µM* | -10%
Cc1nc(NC(=O)c2ccccc2)sc1-c1csc(NCc2ccccc2)n1 | 0 | ? | ? | 6% | 40µM* | 13µM*[quencher]
CCOC(=O)c1cc(-c2ccccc2)n(-c2cccc(C(=O)NC(C)CC)c2)c1C (centres undefined) | . | -12% | -7% | . | ? | -11%
Cc1n[nH]c(C)c1Sc1ccccc1N=Cc1cc(Cl)cc([N+](=O)[O-])c1O | -7 | 10µM* | 1% | 14% | ? | -16%
SMILES | FBPA coupling cs | Tau fibril ThT | Tau fibril FP | Sfp PPTase inh | G9a block | Tau fluor cs
Cc1ccc(CNc2nc(-c3cccnc3)nc3ccccc23)cc1 | 1 | . | . | 89µM* | -45% | .
CCC/C=C(\CCC)C(NS(=O)(=O)c1ccc(Cl)cc1)c1ccccc1 (centres undefined) | 1 | -9% | 11% | 19% | . | -15%
CCc1nn(CC(=O)NC(C)CCc2ccccc2)c(=O)c2cc3cc(F)ccc3n12 (centres undefined) | -1 | 10% | -9% | 2% | 50µM*! | 5%
CC(C)c1nnc(N2C(=O)c3oc4ccccc4c(=O)c3C2c2ccco2)s1 (centres undefined) | 1 | ? | -1% | -26% | 2%[59 µM] | -11%
CN(C)S(=O)(=O)c1ccc(SCC(=O)Nc2ccc3c(c2)OCCO3)nc1 | . | . | . | . | 40µM* | .
C=CCOc1ccc(C2NC(=S)NC(C)=C2C(=O)c2ccccc2)cc1OC (centres undefined) | 1 | -6% | 2% | -10% | 40µM* | -6%
Cc1ccc(C(=O)Nc2nnc(-c3ccncc3)o2)cc1 | 0 | -5% | -1% | 5% | 2% | -3%
Cc1c(C#N)c(NC(=O)CCl)n(Cc2ccccc2)c1C | 0 | -18% | 3% | 8% | 56µM* | -4%
CC(C)n1c(=S)[nH]c2scc(-c3cccs3)c2c1=O | 1 | ? | -15% | 40µM* | 28µM* | ?
O=c1[nH]c2ccccc2nc1Cc1ccc([N+](=O)[O-])cc1 | 0 | . | . | 9% | 50µM* | .
CCc1ccc(-c2cn3c(n2)SCC3)cc1 | 4 | ? | -7% | 9% | 45µM* | -14%
COc1ccc(CS(=O)(=O)CC(C)(O)c2ccccc2)cc1 (centres undefined) | 0 | . | . | 7% | -10% | .
CSc1ncccc1C(=O)OCC(=O)N1CCN(S(=O)(=O)c2ccc(C)cc2C)CC1 | . | . | . | . | -32% | .
CC(=O)c1cccc(NC(=O)[C@H](Cc2ccccc2)N2Cc3ccccc3C2=O)c1 | . | -8% | 2% | . | 2%[59 µM] | -23%
CC(=O)N1CCc2cc(S(=O)(=O)NC(CC(C)C)C(=O)NCCc3ccccc3)ccc21 (centres undefined) | . | -9% | -4% | . | 6%[59 µM] | -18%
Cc1ccccc1OCc1ccc(-c2nc(C#N)c(N3CCN(C)CC3)o2)o1 | . | -12% | 17% | . | 11µM* | -23%
CSCCC(C(=O)O)N1C(=O)c2ccc(C(=O)O)cc2C1=O (centres undefined) | 5 | -2% | 0% | -9% | 25µM* | 1%
